Sampled rows, rich in hits. Any-hit rate of the full collection: about 1.5%.
IDE inh – cellular human IDE inhibition. P14735. HEK cells, FAbetaB cleavage, fluorescence polarization. inhibition, % at 5.59 µM. 0.41% of 320,000 active;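 active means percent inhibition above the average of all tested compounds plus 3 SD, set per screening campaign, cut at about 16% in these data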;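 further: IDE supplied by intact live HEK cells; FP after avidin binding of uncleaved biotin substrate so inhibition keeps polarization high; 0% = DMSO wells and 100% = 60 µM reference IDE inhibitor Ii1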
TPT1 inh – blocks Candida albicans tRNA 2'-phosphotransferase; inhibition, % at 5 µM; 0.81% of 300,000 active; recombinant caTPT1, FP RNA substrate dephosphorylation;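 active means inhibition above the mean of all tested compounds plus 3 SD, set per screening campaign, cut at about 24% in these data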;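 further: plate controls were DMSO alone for no effect and ferristatin control at 100 nM for full effect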
RTF Ca sens inh – cardiac RTF calcium desensitization; P19429+P45379; IANBD-labeled cardiac RTF, Ca2+ fluorescence; inhibition, % at 7.15 µM; 0.12% of 340,000 active;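 active means inhibition above the mean inhibition of all tested compounds plus 3 SD, cut at about 17% in these data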;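 further: assay run at fixed EC70 calcium of 1.6 mM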
IDE cell activ – activators of human insulin-degrading enzyme in cells | HEK cells, FAbeta-B cleavage, fluorescence polarization; 0% vehicle, 100% cell-free pure enzyme wells | 0.073% of 340,000 active | activation, % at 5.96 µM | P14735;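 active means activation above the mean of all tested compounds plus 3 SD, set per screening campaign, cut at about 17% in these data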
cardiac RTF act – cardiac RTF calcium sensitization | P19429+P45379 | IANBD-labeled TnC RTF fluorescence at EC20 calcium; 0% EC20 calcium, 100% full calcium | activation, % at 7.2 µM | 0.24% of 340,000 active | AID 493008;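 active means activation above the mean over all tested compounds plus 3 SD, cut at about 30% in these data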;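 further: rise in fluorescence read as greater calcium sensitivity of cardiac thin filaments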
CRFR2-BP ag – agonists of human CRF-binding protein/CRF-R2 receptor complex. 0.46% of 350,000 active. activation, % at 13.2 µM. HEK293 CRF-R2/CRF-BP, calcium dye fluorescence (FLIPR); percent of saturating CRF peptide response. AID 588473;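 active means activation of at least 50%, plus an integration ratio under a set limit after plate pattern correction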;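 further: plate controls were neutral control wells without compound for no effect and CRF at EC100 for full effect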
TPT1 inh confirm – confirmation of Candida albicans TPT1 inhibitors; shares compounds with TPT1 inh; recombinant caTPT1, fluorescence polarization, RNase T1 coupled; inhibition, % at 5 µM; 74% of 2,400 active; AID 2149;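 active means inhibition above the primary screen limit, the mean inhibition of all tested compounds plus 3 SD, cut at about 25% in these data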
RNase T1 inh – RNase T1 inhibition in TPT1 counter-screen; inhibition, % at 5 µM; shares compounds with TPT1 inh; AID 2153; 83% of 2,400 active; RNase T1 cleavage, fluorescence polarization, 1536-well;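 active means inhibition above the solvent-only control well mean plus 3 SD, limit set per screening run, cut at about 23% in these data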;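 further: plate controls were DMSO wells with enzyme for no effect and wells without RNase T1 for full effect; inhibitors block cleavage so intact labeled substrate keeps polarization high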
Target sequence (P00651 whole entry, looked up): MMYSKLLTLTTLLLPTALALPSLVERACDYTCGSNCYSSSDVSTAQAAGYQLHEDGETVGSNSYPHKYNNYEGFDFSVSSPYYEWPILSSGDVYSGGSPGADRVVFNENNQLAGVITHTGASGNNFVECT
Starred values were filed as active, the others as inactive.

Screening O=C(NNC(=O)c1ccc(S(=O)(=O)N2CCCCC2)cc1)c1ccc(F)cc1 returned IDE inh 0.2, TPT1 inh -2.9, RTF Ca sens inh -12.3, IDE cell activ -1.9, cardiac RTF act 2.7 and CRFR2-BP ag -0.8.
For O=C(COC(=O)CCN1C(=O)/C(=C\C=C\c2ccccc2)SC1=S)Nc1cc(F)ccc1F the results were IDE inh 8.8, TPT1 inh 27.7*, RTF Ca sens inh -8.6, IDE cell activ 0.3, cardiac RTF act 2.0, CRFR2-BP ag -0.4, TPT1 inh confirm 33.5* and RNase T1 inh 42.3*.
For COc1cc(C(=O)N(C)C2CCCCC2)cc(OC)c1OC the results were CRFR2-BP ag -2.2.
Cc1cc2oc(=O)cc(CN3CCCc4ccccc43)c2cc1C was read as IDE inh 0.3, TPT1 inh 48.4*, RTF Ca sens inh -28.2, IDE cell activ 2.0, cardiac RTF act 15.2, CRFR2-BP ag 8.2, TPT1 inh confirm 43.3* and RNase T1 inh 53.1*.
C=CCOc1ccc(Br)cc1/C=C1/SC(=Nc2ccc(C(=O)O)cc2)NC1=O was read as RTF Ca sens inh -6.8, IDE cell activ 1.2, cardiac RTF act 2.6 and CRFR2-BP ag -1.9.
`CCN(CC)S(=O)(=O)c1ccc(C(=O)/C=C/c2ccc(-c3ccc([N+](=O)[O-])cc3)o2)cc1` gave IDE inh 0.9, TPT1 inh 29.9*, RTF Ca sens inh -9.9, IDE cell activ 4.7, cardiac RTF act 7.0, CRFR2-BP ag 28.3, TPT1 inh confirm 48.8* and RNase T1 inh 53.0*.
Screening O=C(NC1CCCC1)C(c1ccc(F)cc1)N(Cc1ccccc1Cl)C(=O)CCl (stereo not given) returned IDE inh 0.4, TPT1 inh 0.0, RTF Ca sens inh -3.2, IDE cell activ 5.8, cardiac RTF act -5.9 and CRFR2-BP ag 0.0.
Screening C=CC[n+]1c(-c2ccc(OC)c(OC)c2)csc1NNC(=O)Nc1ccccc1 returned IDE inh 5.2, TPT1 inh 24.6*, RTF Ca sens inh -11.5, IDE cell activ -1.7, cardiac RTF act 10.5, CRFR2-BP ag 1.0, TPT1 inh confirm 7.3 and RNase T1 inh 10.9.
Screening COCCN(C(=O)COC(=O)c1ccc2[nH]c(C)c(C)c2c1)c1c(N)n(Cc2ccccc2)c(=O)[nH]c1=O returned IDE inh -6.0, TPT1 inh 27.9*, RTF Ca sens inh -13.6, IDE cell activ 3.4, cardiac RTF act -5.3, CRFR2-BP ag -0.1, TPT1 inh confirm 59.9* and RNase T1 inh 70.9*.
COc1cc(/C=C2/C(=N)N3C(SC)=NSC3=NC2=O)ccc1OC(=O)c1ccco1 was read as IDE inh -2.5, TPT1 inh 17.8, RTF Ca sens inh 2.3, IDE cell activ -5.0, cardiac RTF act 0.3 and CRFR2-BP ag -0.9.
For CCCCN(C)C(=S)Nc1ccc2nc3n(c(=O)c2c1)CCCCC3 the results were IDE inh -2.3, TPT1 inh -3.7, RTF Ca sens inh 4.4, IDE cell activ 2.6, cardiac RTF act -4.4 and CRFR2-BP ag 2.9.
`C/C=C/C1=CC(=O)C[C@H](c2ccc(F)cc2)C1` gave IDE inh 6.5, RTF Ca sens inh 5.7, IDE cell activ -3.8, cardiac RTF act 0.4 and CRFR2-BP ag -0.8.
For N#Cc1ccc(-c2ccco2)nc1SCC(=O)c1ccc(Cl)cc1 the results were IDE inh 11.1, TPT1 inh 98.9*, RTF Ca sens inh -21.0, IDE cell activ -32.7, cardiac RTF act 12.3, CRFR2-BP ag 17.1, TPT1 inh confirm 62.3* and RNase T1 inh 67.3*.
For Cc1cc(N2C(=O)C(O)=C(C(=O)c3cc4ccccc4o3)C2c2cccs2)no1 (stereo not given) the results were IDE inh 3.6, TPT1 inh 40.8*, RTF Ca sens inh -9.9, IDE cell activ -4.4, cardiac RTF act 2.3, CRFR2-BP ag 4.2, TPT1 inh confirm 29.9* and RNase T1 inh 39.5*.
For C=CCC[C@H](Cc1ccc(F)cc1)C(=O)OC[C@@H](NC(=O)[C@@H](CC=C)CC(=O)N[C@@H](CO)Cc1ccccc1)C(C)(C)C the results were IDE inh 0.3, RTF Ca sens inh 2.4, IDE cell activ 3.0, cardiac RTF act 9.4 and CRFR2-BP ag 1.4.
